Results reported in PubChem BioAssay AID1159580 (chemical genetic matrix, 2015).
Values joined by “and” are separate entries in the source; they are usually repeats but may differ in a detail not shown here. Identical values can stand only once. The whole screen tested about 5,500 compounds, of which about 2,000 (36%) were called active. Another 18% or so got no clear call; they are omitted. Cut-off read from the data, not from the text of the source: active = normalized growth mostly below about 0.91 (no sharp cut-off); inconclusive = no clear call, values can overlap the other calls; inactive = mostly above about 0.92. The list shows a part of the results.

Assay: chemical genetic growth profiling, strain panel (AID 1159580);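 note: tested at 20 µM; growth read once vehicle control cultures reached saturation at 30 °C; 1 = growth at the plate median or of vehicle wells; lower values mean less growth of the strain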
Settings: S. cerevisiae deletion strains, growth OD

Measured: normalized growth

c1cncc(C2CCCCN2)c1 (configuration not stated)
inactive: locus YAL021C, strain ccr4, active compounds read low 0.986 | locus YAL026C, strain drs2, active compounds read low 0.999 | locus YAL030W, strain snc1, active compounds read low 1 | locus YBL061C, strain skt5, active compounds read low 0.995 | locus YBR009C, strain hhf1, active compounds read low 0.995 | locus YBR021W, strain FUR4, active compounds read low 1.02 | locus YBR023C, strain chs3, active compounds read low 0.998 | locus YBR171W, strain sec66, active compounds read low 0.985 | locus YBR229C, strain ROT2, active compounds read low 1.02 | locus YBR231C, strain swc5, active compounds read low 0.991 | locus YBR279W, strain paf1, active compounds read low 0.99 | locus YCL011C, strain gbp2, active compounds read low 0.997 | locus YCL016C, strain dcc1, active compounds read low 0.996 | locus YCL029C, strain bik1, active compounds read low 0.982 | locus YCL061C, strain MRC1, active compounds read low 0.988 | locus YCL069W, strain vba3, active compounds read low 0.993 | locus YCR088W, strain abp1, active compounds read low 0.993 | locus YDL005C, strain med2, active compounds read low 0.997 | locus YDL035C, strain GPR1, active compounds read low 1.04 | locus YDL040C, strain nat1, active compounds read low 0.992 | locus YDL074C, strain BRE1, active compounds read low 1.01 | locus YDL101C, strain DUN1, active compounds read low 1.01 | locus YDL185W, strain tfp1, active compounds read low 1 | locus YDL192W, strain arf1, active compounds read low 0.998 | locus YDR001C, strain nth1, active compounds read low 0.991 | locus YDR069C, strain doa4, active compounds read low 0.988 | locus YDR101C, strain arx1, active compounds read low 0.971 | locus YDR137W, strain rgp1, active compounds read low 0.996 | locus YDR159W, strain sac3, active compounds read low 0.979 | locus YDR162C, strain NBP2, active compounds read low 1 | locus YDR195W, strain ref2 0.98 | locus YDR297W, strain sur2, active compounds read low 0.986 | locus YDR318W, strain mcm21, active compounds read low 1.01 | locus YDR334W, strain swr1, active compounds read low 0.99 | locus YDR335W, strain msn5, active compounds read low 0.994 | locus YDR388W, active compounds read low 0.996 | locus YDR392W, strain spt3, active compounds read low 0.99 | locus YDR502C, strain sam2, active compounds read low 0.995 | locus YEL003W, strain gim4, active compounds read low 1.01 | locus YEL037C, strain rad23, active compounds read low 0.999 | locus YEL061C, strain CIN8 (second series), active compounds read low 0.992 | locus YEL061C, strain CIN8, active compounds read low 0.999 | locus YER015W, strain faa2, active compounds read low 0.997 | locus YER016W, strain bim1, active compounds read low 0.995 | locus YER110C, active compounds read low 0.98 | locus YER111C, strain swi4, active compounds read low 0.989 | locus YER155C, strain BEM2 (second series), active compounds read low 0.996 | locus YER155C, strain BEM2, active compounds read low 1.01 | locus YER167W, strain BCK2, active compounds read low 0.993 | locus YFR010W, strain ubp6, active compounds read low 0.989 | locus YGL078C, strain dbp3, active compounds read low 1 | locus YGL086W, strain mad1, active compounds read low 0.978 | locus YGL167C, strain pmr1, active compounds read low 0.989 | locus YGL173C, strain kem1, active compounds read low 0.984 | locus YGL227W, strain vid30, active compounds read low 0.983 | locus YGL240W, strain doc1, active compounds read low 0.981 | locus YGL248W, strain PDE1, active compounds read low 1.03 | locus YGL253W, strain hxk2, active compounds read low 0.986 | locus YGR078C, strain PAC10, active compounds read low 1.01 | locus YGR135W, strain pre9, active compounds read low 0.999 | locus YGR252W, strain gcn5, active compounds read low 0.969 | locus YHR013C, strain ard1, active compounds read low 1 | locus YHR027C, strain rpn1, active compounds read low 0.985 | locus YHR030C, strain SLT2, active compounds read low 1.01 and 1.02 | locus YHR079C, strain IRE1 (second series), active compounds read low 0.998 | locus YHR079C, strain IRE1, active compounds read low 1 | locus YHR094C, strain hxt1, active compounds read low 0.996 | locus YHR129C, strain ARP1, active compounds read low 1 | locus YHR142W, strain chs7, active compounds read low 0.985 | locus YHR200W, strain rpn10, active compounds read low 0.999 | locus YIL066C, strain RNR3, active compounds read low 1.01 | locus YIL073C, strain SPO22, active compounds read low 0.996 | locus YIL125W, strain kgd1, active compounds read low 0.986 | locus YIR030C, strain dcg1, active compounds read low 0.988 | locus YJL092W, strain hpr5, active compounds read low 0.995 | locus YJL095W, strain BCK1 (second series), active compounds read low 1.01 | locus YJL095W, strain BCK1, active compounds read low 1.05 and 0.994 | locus YJL115W, strain asf1, active compounds read low 0.986 | locus YJL129C, strain trk1, active compounds read low 0.999 | locus YJL134W, strain LCB3, active compounds read low 1.01 | locus YJL154C, strain vps35, active compounds read low 0.991 | locus YJL164C, strain tpk1, active compounds read low 0.998 | locus YJL166W, strain qcr8, active compounds read low 0.993 | locus YJL168C, strain set2, active compounds read low 0.995 | locus YJL187C, strain SWE1 (second series), active compounds read low 1.03 | locus YJL187C, strain SWE1, active compounds read low 1.01 | locus YJR043C, strain POL32, active compounds read low 1.02
